Results filed as inconclusive are left out. Active and inactive are the calls of the source. Calls follow the shape of the dose curve; as a rule, active = well fitted cell-killing curve with a large enough effect; inconclusive = small, poorly fitted or top-dose-only effect, or effect the other way; inactive = flat fitted curve, though single readings scatter. Where a SMILES comes first, the peptide text is derived from it. Bridges are numbered along the chain shown (N, C = ends). [ ]: non-standard residue; d: D form. The star is where a group is joined. X1 = CCC(C)C(N)C1=NC(C(=O)*)CS1; dOrn = NCCC[C@@H](N)C(=O)O
What was measured:
Test in all cases: Primary qHTS to identify gynecologic anti-cancer compounds using libraries of approved drugs and bioactive compounds (AID 1345084); also: nearly all actives have a fitted effect of over 55% in size
[1] = system: CAOV3; details: Gynecologic cancer cell panel viability, ATPlite luminescence, 48 h; series mostly up to 57.5 µM
Method in brief: (§1)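 ATP-based viability (ATPlite), 1,000 cells/well, 16 h pre-incubation, 48 h compound at 37 C, 5% CO2, 15 min RT before read.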

[2] = system: CASKI; details: Gynecologic cancer cell panel viability, ATPlite luminescence, 48 h; series mostly up to 57.5 µM
Method in brief: as §1

[3] = system: Es-2; details: Gynecologic cancer cell panel viability, ATPlite luminescence, 48 h; series mostly up to 57.5 µM
Method in brief: as §1

[4] = system: HeLa; details: Gynecologic cancer cell panel viability, ATPlite luminescence, 48 h; series mostly up to 57.5 µM
Method in brief: as §1

[5] = system: Hek293T; details: Gynecologic cancer cell panel viability, ATPlite luminescence, 48 h, control line for the selectivity index; series mostly up to 57.5 µM
Method in brief: as §1

[6] = system: JEG-3; details: Gynecologic cancer cell panel viability, ATPlite luminescence, 48 h; series mostly up to 57.5 µM
Method in brief: as §1

[7] = system: OV90; details: Gynecologic cancer cell panel viability, ATPlite luminescence, 48 h; series mostly up to 57.5 µM
Method in brief: as §1

[8] = system: PA-1; details: Gynecologic cancer cell panel viability, ATPlite luminescence, 48 h; series mostly up to 57.5 µM
Method in brief: as §1

[9] = system: SKOV3; details: Gynecologic cancer cell panel viability, ATPlite luminescence, 48 h; series mostly up to 57.5 µM
Method in brief: as §1

[10] = system: Tov-21-G; details: Gynecologic cancer cell panel viability, ATPlite luminescence, 48 h; series mostly up to 57.5 µM
Method in brief: as §1

[11] = system: Tov112D; details: Gynecologic cancer cell panel viability, ATPlite luminescence, 48 h; series mostly up to 57.5 µM
Method in brief: as §1

Measured: Potency

CC1(C)NC2N(C1=O)c1ccccc1C2(O)CC(C(=O)O)n1cnc2ccccc2c1=O (centres undefined)
inactive: all assays above

CC1(C)CC[C@]2(C(=O)O[C@@H]3O[C@H](CO)[C@@H](O)[C@H](O)[C@H]3O)CC[C@]3(C)C(=CCC4[C@@]5(C)C[C@@H](O)[C@H](O)C(CO)(CO)C5CC[C@]43C)C2[C@@H]1O (some centres undefined)
inactive: all assays above

CC(C)(O)C1CCC2(C)C3C(O)C4C(C13)C42CO (centres undefined)
inactive: all assays above

COC(=O)C1=CO[C@@H](O[C@@H]2O[C@H](COC(=O)/C=C/c3cc(OC)c(O)c(OC)c3)[C@@H](O)[C@H](O)[C@H]2O)[C@@H]2C(CO)=CC[C@H]12
inactive: all assays above

COc1cccc2c1CCC[C@H]2CN(C)CCc1ccc2ccoc2c1
inactive: all assays above

CC1(C)CC2C(O)C3=C(CC(C)(O)C2C1)C(=O)OC3O (centres undefined)
inactive: all assays above

CC1CC(O)CC(C)(C)C1(O)CCO (centres undefined)
inactive: all assays above

COc1cc(NC(=O)c2ccccn2)ccc1Cl
inactive: all assays above

CC1CCC2(O1)C(C)(C)CC(O[C@@H]1O[C@H](CO[C@@H]3OC[C@](O)(CO)[C@H]3O)[C@@H](O)[C@H](O)[C@H]1O)CC2(C)O (some centres undefined)
inactive: all assays above

CCC(C)/C=C(C)/C=C/C1=CC2=C(Cl)C(=O)C(C)(OC(C)=O)C(=O)C2=CN1C1CCCCN(C(CCC(N)=O)C(=O)O)C1=O (centres undefined)
inactive: all assays above

CC1(C)CCCC2(C)C1C(O)C=C(CO)C2(O)C(=O)O (centres undefined)
inactive: all assays above

CCC(C)C(N)C1=NC(C(=O)N[C@@H](CC(C)C)C(=O)N[C@H](CCC(=O)O)C(=O)N[C@H](C(=O)N[C@H]2CCCCNC(=O)[C@H](CC(N)=O)NC(=O)[C@@H](CC(=O)O)NC(=O)[C@H](Cc3cnc[nH]3)NC(=O)[C@@H](Cc3ccccc3)NC(=O)[C@H]([C@@H](C)CC)NC(=O)[C@@H](CCCN)NC2=O)[C@@H](C)CC)CS1 (some centres undefined) (X1-L[dE]IK[dOrn]I[dF]H[dD]N; lactam 4-C)
inactive: all assays above

COC(=O)C1=CO[C@@H](O[C@@H]2O[C@H](CO)[C@@H](O)[C@H](O)[C@H]2O)[C@@H]2[C@@H](C)[C@@H](O)C[C@H]12
inactive: all assays above

Clc1ccc(CN[C@H]2CCN(c3ncc(Br)cn3)C2)c(Cl)c1
inactive: all assays above

Reference: PubChem BioAssay (NCATS)
